Screening data from PubChem BioAssay.
dFosB act: activators of mouse delta FosB homodimer. actives 0.99% (n = 340,000). P13346. purified delta FosB, TAMRA-CDK5 oligo fluorescence polarization; percent of positive-control signal above neutral wells. activation, % at 25 µM;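 active means mean activation above about 17%, with every replicate also reaching it, limit read from the data, passing the limit was not always enough; inconclusive means only one of the two conditions met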
CDK5 p35 inh: CDK5/p35 (human) kinase inhibition. Q00535+Q15078. Recombinant CDK5/p35, ADP-Glo luminescence, 60 min. inhibition, % at 10 µM. actives 0.01% (n = 330,000). AID 488839;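 active means highest replicate inhibition of at least 50% and at least 75% of replicates reaching 50%; inconclusive means only one of the two criteria met; inactive means both criteria failed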
Target sequence (Q00535 whole entry, looked up): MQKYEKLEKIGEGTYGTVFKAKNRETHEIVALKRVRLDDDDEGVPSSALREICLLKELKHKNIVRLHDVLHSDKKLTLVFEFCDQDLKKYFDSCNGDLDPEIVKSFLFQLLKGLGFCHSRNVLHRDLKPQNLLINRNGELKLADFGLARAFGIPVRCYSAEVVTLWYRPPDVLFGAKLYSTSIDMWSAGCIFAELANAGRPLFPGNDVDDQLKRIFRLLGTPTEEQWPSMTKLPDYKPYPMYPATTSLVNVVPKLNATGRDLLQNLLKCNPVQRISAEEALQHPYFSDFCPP
Target sequence (Q15078 whole entry, looked up): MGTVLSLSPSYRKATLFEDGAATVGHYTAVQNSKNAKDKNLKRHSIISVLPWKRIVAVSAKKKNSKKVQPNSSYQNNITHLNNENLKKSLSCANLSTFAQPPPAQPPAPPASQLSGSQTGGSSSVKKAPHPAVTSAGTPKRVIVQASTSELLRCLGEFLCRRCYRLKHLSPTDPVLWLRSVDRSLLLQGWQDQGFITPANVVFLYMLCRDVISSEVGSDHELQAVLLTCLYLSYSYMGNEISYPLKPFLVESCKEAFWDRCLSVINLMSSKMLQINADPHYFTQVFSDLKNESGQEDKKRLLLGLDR
Rtt109 Vps75: inhibitors of Candida albicans Rtt109/Vps75 histone acetyltransferase. inhibition, % at 34.9 µM. Q5AAJ8. actives 0.16% (n = 330,000). purified Rtt109/Vps75, ThioGlo CoA-SH fluorescence, 4 h. AID 540336;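 active means inhibition of at least 50% in every replicate; inconclusive means best replicate reaches 50% inhibition but some replicates fall short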
esBAF inh: inhibitors of esBAF chromatin remodeling in mouse ES cells; Bmi1-luciferase knock-in reporter, 24 h; 100% = twice the neutral-well signal; reporter increase, % at 12.5 µM; actives 2% (n = 350,000); in the data active means activation above about 40%; inconclusive means no clear call, values can overlap the other calls;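 further: a rise in the Bmi1 reporter signal indicates esBAF inhibition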
DYRK1A inh: blocks rat Dyrk1A kinase activity | ADP-Glo luminescence, NFATc1 peptide | inhibition, % at 12.5 µM | actives 0.43% (n = 310,000) | AID 504441; in the data active means inhibition above about 50%
SMARCA2 activ: activators of SMARCA2 function | MG213 cells, MMTV-luciferase reporter, dexamethasone, overnight | activation, % at 9.1 µM | actives 1% (n = 370,000) | AID 652017; in the data active means activation above about 7.8%
SMARCA2 act conf: SMARCA2 activation, confirmation screen. shares compounds with SMARCA2 activ. MG213 cells, MMTV-luciferase with dexamethasone, luminescence, overnight; MG213 cells expressing E1A, Rb sequestered; DMSO wells 0%, reference activator 100%. activation, % at 9.1 µM. actives 30% (n = 3,500). AID 652260;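 active means activation above its plate's cutoff, the mean activation of tested wells plus 3 SD, cut at about 7.9% in these data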
VP16 Luc act: activates GAL4-VP16 luciferase, flagging SMARCA2 activator hits; AID 686939; HEK293 GAL4-VP16 pG5luc reporter, luciferase luminescence; scaled: DMSO wells 0%, SAHA wells 100%; actives 41% (n = 3,500); shares compounds with SMARCA2 activ; activation, % at 9.1 µM;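 active means activation above the solvent-only control well mean plus 3 SD, averaged across control plates, cut at about 5.2% in these data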
Of the large screens only hits and unclear results are named; the others gave an inactive call (follow-up assays come after a bar, where shown). The list is not random: actives were taken first. Their share in the collection is about 3.2%.

C[C@@H]1CCCCO[C@@H](CN(C)S(=O)(=O)c2ccccc2)[C@H](C)CN([C@@H](C)CO)C(=O)c2cc(NC(=O)CCCN(C)C)ccc2O1	none (no result: dFosB act, CDK5 p35 inh, Rtt109 Vps75, DYRK1A inh, SMARCA2 activ)
O=C(NCC1CC1)c1cccs1	none (no result: dFosB act, CDK5 p35 inh, Rtt109 Vps75, esBAF inh, DYRK1A inh)
O=C(N/N=C/C(Br)=C\c1ccccc1)c1ccco1	SMARCA2 activ 9.4 (no result: esBAF inh) | SMARCA2 act conf inactive | VP16 Luc act 17.3
C[C@H]1CCCCO[C@@H](CN(C)C(=O)Nc2ccccc2)[C@@H](C)CN([C@@H](C)CO)C(=O)c2cc(NS(=O)(=O)c3cn(C)cn3)ccc2O1	none (no result: dFosB act, CDK5 p35 inh, Rtt109 Vps75, DYRK1A inh, SMARCA2 activ)
CCCC(=O)Nc1nnc(SCC)s1	SMARCA2 activ 8.5 (no result: esBAF inh) | SMARCA2 act conf inactive | VP16 Luc act inactive
C[C@H]1CN([C@@H](C)CO)C(=O)Cc2cc(NC(=O)C3CC3)ccc2O[C@@H]1CN(C)S(=O)(=O)c1ccccc1	none (no result: dFosB act, CDK5 p35 inh, Rtt109 Vps75, DYRK1A inh, SMARCA2 activ)
COc1ccc(NC(=O)Nc2ccc3c(c2)[C@H]2C[C@H](CC(=O)N4CCN(C)CC4)O[C@H](CO)[C@H]2O3)cc1	none (no result: dFosB act, CDK5 p35 inh, Rtt109 Vps75, DYRK1A inh, SMARCA2 activ)
C=COCCNC(=O)Nc1ccc(Cl)c(Cl)c1	SMARCA2 activ 8.2 | SMARCA2 act conf inactive | VP16 Luc act inactive
CC(=O)NCCCC(=O)NC(CCC(=O)OCc1ccccc1)C(=O)OCc1ccccc1 (configuration not stated)	SMARCA2 activ 8.0 | SMARCA2 act conf inactive | VP16 Luc act inactive
COc1cc(NC(=O)CSc2cc(C)c3cc(C)cc(C)c3n2)c(C(=O)O)cc1OC	SMARCA2 activ 8.4 | SMARCA2 act conf inactive | VP16 Luc act inactive
COc1ccc(NC(=O)c2cc([N+](=O)[O-])ccc2NC(=O)CNCc2ccccn2)c(OC)c1	SMARCA2 activ 13.1 | SMARCA2 act conf inactive | VP16 Luc act inactive
O=C(NCC1CC1)[C@H]1[C@H](CO)[C@H]2Cn3c(ccc(-c4cccnc4)c3=O)[C@@H]1N2C(=O)C1CCCCC1	none (no result: dFosB act, CDK5 p35 inh, Rtt109 Vps75, DYRK1A inh, SMARCA2 activ)
CC(=O)NCCC(=O)Nc1nc2ccc(Oc3ccccc3)cc2s1	SMARCA2 activ 10.6 | SMARCA2 act conf inactive | VP16 Luc act 8.7
Cc1ccc(NC(=O)c2cnccn2)cc1	none (no result: esBAF inh)
Cc1cc(/C(N)=N/OC(=O)c2cccc(Cl)c2)no1	SMARCA2 activ 13.3 (no result: esBAF inh) | SMARCA2 act conf inactive | VP16 Luc act inactive
Cn1c2ccccc2c2nnc(SCCN3CCOCC3)nc21	SMARCA2 activ 10.5 | SMARCA2 act conf inactive | VP16 Luc act inactive
COC(=O)C[C@@H]1CC[C@@H]2[C@H](COc3ccc(NS(=O)(=O)c4ccccc4Cl)cc3C(=O)N2C)O1	none (no result: dFosB act, CDK5 p35 inh, Rtt109 Vps75, DYRK1A inh, SMARCA2 activ)
COC(=O)C1=C(C)N(Cc2ccccc2C(F)(F)F)C(=NCc2cccc(C(F)(F)F)c2)NC1c1ccc(C(F)(F)F)cc1 (configuration not stated)	SMARCA2 activ 10.2 (no result: dFosB act, CDK5 p35 inh, Rtt109 Vps75, esBAF inh, DYRK1A inh) | SMARCA2 act conf inactive | VP16 Luc act inactive
CCCC(=O)Nc1nnc(/C=C/c2ccccc2)s1	none
COc1cc(OC)c(C(=O)O/N=C(\N)c2ccccc2)cc1OC	SMARCA2 activ 8.6 | SMARCA2 act conf inactive | VP16 Luc act inactive
CC(C)CN(C)C(=O)CCc1nnc(Cc2cccc(C(F)(F)F)c2)o1	SMARCA2 activ 8.4 (no result: esBAF inh) | SMARCA2 act conf inactive | VP16 Luc act 5.2
CCS(=O)(=O)N1Cc2ccccc2CC1C(=O)Nc1ccc(F)c(F)c1 (configuration not stated)	SMARCA2 activ 14.6 | SMARCA2 act conf inactive | VP16 Luc act inactive
Cc1occc1C(=O)O/N=C(\N)c1ccccc1	none (no result: dFosB act, CDK5 p35 inh, Rtt109 Vps75, esBAF inh, DYRK1A inh)
Cn1cccc1C(=O)NCC1COc2ccccc2O1 (configuration not stated)	esBAF inh 55.5, SMARCA2 activ 11.3 | SMARCA2 act conf 10.0 | VP16 Luc act 7.1
CN(C)CC(=O)Nc1ccc2c(c1)[C@@H]1C[C@@H](CC(=O)NCc3cc(F)ccc3F)O[C@@H](CO)[C@@H]1O2	none (no result: dFosB act, CDK5 p35 inh, Rtt109 Vps75, DYRK1A inh, SMARCA2 activ)
Cc1ccc(S(=O)(=O)N(C)C[C@@H]2Oc3ccc(NS(=O)(=O)c4ccccc4)cc3C(=O)N([C@H](C)CO)C[C@@H]2C)cc1	none (no result: dFosB act, CDK5 p35 inh, Rtt109 Vps75, DYRK1A inh, SMARCA2 activ)
CC(Oc1ccc(Br)cc1)C(=O)O/N=C(\N)c1ccncc1 (configuration not stated)	SMARCA2 activ 12 | SMARCA2 act conf inactive | VP16 Luc act inactive
Cc1csc(NC(=O)CN2C(=O)c3ccccc3C2=O)c1C(N)=O	SMARCA2 activ 9.1 (no result: dFosB act, CDK5 p35 inh, Rtt109 Vps75, esBAF inh, DYRK1A inh) | SMARCA2 act conf inactive | VP16 Luc act inactive
O=C(Cc1cccs1)Nc1ccc(-c2nc3ccccc3[nH]2)cc1	SMARCA2 activ 8.8 (no result: esBAF inh) | SMARCA2 act conf inactive | VP16 Luc act 13.1
CCCC(=O)Nc1nnc(SCC(=O)N2CCCCC2)s1	none
Cc1cc2ccccn2c1C(=O)Nc1cccc(Cl)c1	SMARCA2 activ 8.1 (no result: esBAF inh) | SMARCA2 act conf inactive | VP16 Luc act inactive
N#Cc1c(N)nc2c(c1N)CC(COc1ccccc1)O2 (configuration not stated)	none (no result: esBAF inh)
COC(=O)CN(c1c(C)cccc1C)S(C)(=O)=O	none
CCOc1ccc(NC(=O)C2Cc3ccccc3CN2S(=O)(=O)CC)cc1 (configuration not stated)	SMARCA2 activ 10.3 (no result: Rtt109 Vps75) | SMARCA2 act conf inactive | VP16 Luc act inactive
Cc1ccc(/C=C\c2nccc3c2[nH]c2ccccc23)cc1	dFosB act 42, esBAF inh 55, SMARCA2 activ 10 (no result: DYRK1A inh) | SMARCA2 act conf inactive | VP16 Luc act 8.1
CCN(CC)CCn1nc2c3c(cccc3c1=O)-c1ccccc1-2	SMARCA2 activ 35 (no result: Rtt109 Vps75, esBAF inh) | SMARCA2 act conf 72 | VP16 Luc act inactive
CO[C@H]1CN(C)C(=O)c2cc(NS(=O)(=O)CC(F)(F)F)ccc2OC[C@@H](C)N(Cc2nccs2)C[C@H]1C	none (no result: dFosB act, CDK5 p35 inh, Rtt109 Vps75, DYRK1A inh, SMARCA2 activ)
Cc1ccc2nc(N(CCCN(C)C)C(=O)CN3C(=O)c4ccccc4C3=O)sc2c1	dFosB act inconclusive (no result: esBAF inh)
CC(=O)c1ccc(NC(=O)N2CCc3ccccc3C2)cc1	none (no result: esBAF inh)
CN1CCN(C(=O)[C@@H]2[C@@H](CO)[C@@H]3Cn4c(cccc4=O)[C@H]2N3S(=O)(=O)c2ccccc2F)CC1	none (no result: dFosB act, CDK5 p35 inh, Rtt109 Vps75, DYRK1A inh, SMARCA2 activ)
O=C(Oc1ccccc1C(=O)N1CCOCC1)c1ccccc1	SMARCA2 activ 8.0 | SMARCA2 act conf inactive | VP16 Luc act inactive
CCSc1nnc(NC(=O)c2csc(C)c2)s1	SMARCA2 activ 8.1 | SMARCA2 act conf inactive | VP16 Luc act 8.8
Cn1c(SCc2cccc(F)c2)nnc1-c1ccccn1	SMARCA2 activ 9.9 | SMARCA2 act conf inactive | VP16 Luc act 6.3
Cc1ccc2oc3nc(C)c(C(=O)O)cc3c(=O)c2c1	none (no result: esBAF inh)
N#C/C(=C/c1ccc(O)cc1)C(=O)NCc1ccc(Cl)cc1	none
COc1ccc(C(=O)c2sc3nc(-c4ccccc4)ccc3c2N)cc1OC	none
COc1ccc(S(=O)(=O)N2CCCC2)cc1NC(=O)c1ccccc1	SMARCA2 activ 8.1 | SMARCA2 act conf inactive | VP16 Luc act inactive
COc1cccc(C(=O)Nc2ccc3[nH]ncc3c2)c1	SMARCA2 activ 9.4 | SMARCA2 act conf 8.9 | VP16 Luc act 15.1
